Only some compounds are listed: those with a hit (about 1.6% of all), similar ones and a draw of the others.
PfHsp40 rescue: compounds rescuing yeast from Plasmodium falciparum HSP40 toxicity; hit rate 0.68% among 340,000; S. cerevisiae expressing PfHsp40, growth rescue, ATP luminescence; growth rescue, % at 12.5 µM; in the data active = growth rescue above about 28%, passing the limit was not always enough;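 note: yeast W303a lacking pdr1 and pdr3 grown in galactose medium; growth measured after three days at 30 °C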
Sa ugtP lethal: compounds lethal to S. aureus RN4220 ugtP deletion mutant. OD600 growth, 16 h. growth inhibition, % (concentration not given with the values). hit rate 0.54% among 330,000. AID 1259309; in the data active = growth inhibition above about 68%;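 note: plate controls were untreated wells for no effect and antibiotic for full effect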
CCHFV vOTU inh: CCHFV vOTU protease inhibition; hit rate 0.55% among 370,000; inhibition, % at 11.5 µM; AID 651958; Pep-AMC fluorescence; in the data active = inhibition above about 30%; note: 0% = vehicle wells with enzyme and 100% = no enzyme wells
BJeLR viability: kills HRASV12-expressing BJeLR cells; BJeLR (HRASV12) viability, CellTiter-Glo ATP luminescence, 48 h; inhibition, % (test concentration not listed); hit rate 0.17% among 300,000; in the data active = inhibition above about 50%
RN4220 kill: kills Staphylococcus aureus RN4220; inhibition, % (test concentration not listed); hit rate 0.33% among 330,000; S. aureus RN4220 growth, OD600, 16 h; in the data active = inhibition above about 85%;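 note: plate controls were untreated cells for no effect and reference antibiotic for full effect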
* marks the source's active call; other numbers are inactive results; ? = inconclusive; . = no result shown.

SMILES	PfHsp40 rescue	Sa ugtP lethal	CCHFV vOTU inh	BJeLR viability	RN4220 kill
COc1ccc(NCc2nc3ccccc3n2CCOc2ccc(C)cc2)cc1	75*	-3	16	-7	-4
Cc1ccc(CN(C)C(=O)c2cccc(S(=O)(=O)N3CCN(Cc4ccccc4)CC3)c2)o1	0	1	10	6	0
Cc1ccc2nc(Cl)c3nnnn3c2c1	85*	.	.	24	.
CC(=NNC(=S)Nc1cccc(C)c1)c1ccccn1	116*	.	27	.	.
CC[C@]12C(=O)N(C)CC(C3C(=O)N(C)C(=O)C31)N2C(=O)c1ccc(Cl)c(Cl)c1 (stereo partly drawn)	.	-11	.	.	3
NC(=O)C1CC2(CC(c3cccc(NC(=O)C4CCC(=O)N4)c3)=NO2)CN1C(=O)COc1ccc(Cl)cc1 (stereo not drawn)	.	13	.	.	7
CCN(C[C@H]1N[C@@](Cc2ccccc2)(C(=O)OC)[C@H]2C(=O)N(Cc3ccccc3)C(=O)[C@@H]12)C(=O)Nc1ccc(C(F)(F)F)cc1	0	100*	12	.	100*
COc1cccc2cc(C(=O)Nc3ccccc3Cl)c(=NNS(=O)(=O)c3ccccc3)oc12	.	-2	.	.	0
COc1ccc(-c2cc(-c3ccc(OC)cc3)[nH]n2)cc1	53*	53	-1	-18	5
O=C(CCC(=O)Nc1cc(C(F)(F)F)ccc1Cl)NN=Cc1cc([N+](=O)[O-])ccc1O	.	51	.	.	67
CCCCCCC(=O)NNC(=O)c1c(O)c2ccccc2n(CCC)c1=O	-1	29	-14	-2	28
Cc1ccnc2nc(C(=O)NC3CCCc4ccccc43)nn12 (stereo not drawn)	147*	-1	-13	.	-2
COc1ccc(NC(=O)C(=Cc2ccc(OS(=O)(=O)c3ccc(C)cc3)cc2)NC(=O)c2ccccc2)cc1	.	-8	.	.	9
Cc1ccc(-c2[nH]c3cc(C(=O)NCCCn4ccnc4)ccc3c(=O)c2O)cc1	?	9	-1	-3	10
Cc1nnc(SCC2=C(C(=O)O)N3C(=O)C(NC(=O)Cc4ccccc4)C3SC2)s1 (stereo not drawn)	0	100*	13	.	100*
O=C(CON=Cc1ccccc1OC(F)F)N1CCc2ccccc21	.	7	.	.	1
Cc1ccc(S(=O)(=O)N(C)c2c(C)ccc(S(=O)(=O)N3CCN(C)CC3)c2C)cc1	49*	5	1	-2	7
COC(=O)C1=C(c2c(C)noc2C)CC2CCC1N2C(=O)NCc1ccco1 (stereo not drawn)	.	-2	.	.	5
Cc1cc(C(=O)N/N=C2\CC(=O)CC(C)(C)C2)c(C)n1-c1ccccc1	0	.	-1	9	.
COc1ccc(Cc2nnc(NN=Cc3ccc(N(C)C)cc3)[nH]c2=O)cc1OC	.	13	.	.	4
CC(C)(C)NC(=O)C(=Cc1ccco1)c1ccccc1	.	-3	.	.	5
CC(C)CC1CN=C(Nc2ccccc2)N1CCC1CCCCC1 (stereo not drawn)	.	-15	.	.	5
Cc1cccc(CS(=O)(=O)c2nnc([C@H](Cc3ccccc3)NC(=O)OC(C)(C)C)o2)c1	373*	38	.	-16	5
COc1ccc(C2=NOC(CNC(N)=S)C2)cc1 (stereo not drawn)	0	83*	0	7	73
O=C(C=Cc1ccc([N+](=O)[O-])cc1)NC1CC2CCC1C2 (stereo not drawn)	.	5	.	.	1
SMILES	PfHsp40 rescue	Sa ugtP lethal	CCHFV vOTU inh	BJeLR viability	RN4220 kill
CN1CCN(CCC(=O)NN=Cc2ccccn2)CC1	.	7	.	.	5
Cc1nnc(NC(=O)CN2CC(C)OC(C)C2)s1 (stereo not drawn)	28*	5	14	8	2
CCOc1ccc(NC(=S)NN=C(C)Cc2ccc(OC)cc2)cc1	.	13	.	.	4
COc1ccc(C2C=CCNCC(=O)N2Cc2ccc(F)cc2)cc1 (stereo not drawn)	.	-1	.	.	4
CCCCOc1ccc2ccccc2c1C=O	1	7	4	-1	9
O=C(O)c1nc2ccccc2nc1C(=O)O	0	1	1	1	4
CCCOc1ccc(C(=O)NC(=S)N2CCN(c3cc4c(cc3F)c(=O)c(C(=O)O)cn4CC)CC2)cc1	0	96*	-2	8	44
Cc1onc(-c2ccccc2)c1C(=O)NNC(=O)c1ccccc1O	68*	-1	-1	3	14
O/N=C\c1ccccc1Oc1ccc(F)cc1	59*	.	1	-4	.
CCCCCCCCCCCCCCCC(=O)OC(CC(=O)O)C[N+](C)(C)C (stereo not drawn)	125*	99*	-4	.	42
CN1/C(=C/c2cccc[n+]2CCO)Sc2ccccc21	-1	-1	10	1	-5
CC1CN(c2ccc([N+](=O)[O-])c3cccnc23)CC(C)N1 (stereo not drawn)	0	-5	32*	7	-12
CC(=O)c1coc2c1cc(O)c1ccccc12	0	-1	0	-2	8
c1ccc(CSc2ccc(-c3ccccn3)nn2)cc1	112*	1	-10	-8	9
